Of roughly 7,900 targets only a part is listed; those with a hit were picked by preference. About 0.6% of all pairs of compound and target were hits. A number with no mark means an inactive call.
Columns and labels:
Assay in all cases: log2 fold change, soluble protein after heating vs DMSO (PISA); higher = thermal stabilisation; K562 cells, 10 uM, 30 min; active = over 0.2 and 3.5 SD of the protein, either way, in both replicates (recomputed)
[1] = compound: CC1=C(C=C(C=C1)NC(=O)C2=CC(=CC=C2)C(C)(C)C#N)NC3=CC4=C(C=C3)N=CN(C4=O)C
Method in brief: (§1)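 K562 cells at 2×10^6 cells/mL were given 10 μM compound for 30 min. Aliquots then went through 3 min of heating across 48°C-58°C, were pooled, and were extracted in PBS with 0.5% NP-40 at 4°C, and the supernatant after 21,000xg for 90 min was quantified by TMTpro 16plex LC-MS/MS with channel sums equalised. Thermal stability relative to control samples, from duplicates, is given as log2 fold change.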

[2] = compound: CC1=C(C=C(C=C1)NC(=O)C2=CC(=CC=C2)N(C)C)NC(=O)C3=CC=C(C=C3)O
Method in brief: as §1

[3] = compound: CC1=CC=C(C=C1)SC2=C3C=C(SC3=CN=C2)C(=O)N
Method in brief: as §1

[4] = compound: CC1=NC(=CC=C1)C2=C(N=C(N2)C(C)(C)C)C3=CC4=NC=CN=C4C=C3
Method in brief: as §1

Nexturastat A = compound: CCCCN(Cc1ccc(C(=O)NO)cc1)C(=O)Nc1ccccc1 [Nexturastat A]
Method in brief: as §1

vemurafenib = compound: CCCS(=O)(=O)Nc1ccc(F)c(C(=O)c2c[nH]c3ncc(-c4ccc(Cl)cc4)cc23)c1F [vemurafenib]
Method in brief: as §1

[5] = compound: CCCS(=O)(=O)Nc1ccc(F)c(C(=O)c2c[nH]c3ncc(Cl)cc23)c1F
Method in brief: as §1

[6] = compound: CCCc1cc(C)[nH]c(=O)c1CNC(=O)c1cc(-c2ccnc(N3CCN(C)CC3)c2)cc2c1cnn2C(C)C
Method in brief: as §1

givinostat = compound: CCN(CC)Cc1ccc2cc(COC(=O)Nc3ccc(C(=O)NO)cc3)ccc2c1 [givinostat]
Method in brief: as §1

barasertib = compound: CCN(CCCOc1ccc2c(Nc3cc(CC(=O)Nc4cccc(F)c4)[nH]n3)ncnc2c1)CCOP(=O)(O)O [barasertib]
Method in brief: as §1

[7] = compound: CC[C@@H]1C(=O)N(C)c2cnc(Nc3ccc(C(=O)NC4CCN(C)CC4)cc3OC)nc2N1C1CCCC1
Method in brief: as §1

volasertib = compound: CC[C@@H]1C(=O)N(C)c2cnc(Nc3ccc(C(=O)N[C@H]4CC[C@H](N5CCN(CC6CC6)CC5)CC4)cc3OC)nc2N1C(C)C [volasertib]
Method in brief: as §1

[8] = compound: CC[C@H](C)N1C=C(C2=C(C=C(C=C21)C3=CN=C(C=C3)N4CCNCC4)C(=O)NCC5=C(C=C(NC5=O)C)C)C
Method in brief: as §1

epoxomicin = compound: CC[C@H](C)[C@@H](C(=O)N[C@@H]([C@@H](C)O)C(=O)N[C@@H](CC(C)C)C(=O)[C@]1(CO1)C)NC(=O)[C@H]([C@@H](C)CC)N(C)C(=O)C [epoxomicin]
Method in brief: as §1

[9] = compound: CCn1c(C(=O)N(C2CC2)C2CC2)cc2c3c(ncn3C)c(Nc3cc(C)n(C)n3)nc21
Method in brief: as §1

[10] = compound: CCn1cc(-c2ccnc3[nH]c(-c4cccc(CN(C)C)c4)cc23)c(-c2ccc(NC(=O)N(C)C)cc2)n1
Method in brief: as §1

[11] = compound: CN(C)CC(=O)Nc1ccc2[nH]c(=O)c3ccccc3c2c1
Method in brief: as §1

rosiglitazone = compound: CN(CCOC1=CC=C(C=C1)C[C@H]2C(=O)NC(=O)S2)C3=CC=CC=N3 (racemic) [rosiglitazone]
Method in brief: as §1

[12] = compound: CN1C2=C(C3=C1C(=O)N(N=C3)CC4=CC(=CC=C4)N)SC(=C2)S(=O)C
Method in brief: as §1

[13] = compound: CN1CCC(CNc2ccc3ncc(-c4cccc(OC(F)(F)F)c4)n3n2)CC1
Method in brief: as §1

Chain of UniProt P30837 (P30837 whole entry, looked up): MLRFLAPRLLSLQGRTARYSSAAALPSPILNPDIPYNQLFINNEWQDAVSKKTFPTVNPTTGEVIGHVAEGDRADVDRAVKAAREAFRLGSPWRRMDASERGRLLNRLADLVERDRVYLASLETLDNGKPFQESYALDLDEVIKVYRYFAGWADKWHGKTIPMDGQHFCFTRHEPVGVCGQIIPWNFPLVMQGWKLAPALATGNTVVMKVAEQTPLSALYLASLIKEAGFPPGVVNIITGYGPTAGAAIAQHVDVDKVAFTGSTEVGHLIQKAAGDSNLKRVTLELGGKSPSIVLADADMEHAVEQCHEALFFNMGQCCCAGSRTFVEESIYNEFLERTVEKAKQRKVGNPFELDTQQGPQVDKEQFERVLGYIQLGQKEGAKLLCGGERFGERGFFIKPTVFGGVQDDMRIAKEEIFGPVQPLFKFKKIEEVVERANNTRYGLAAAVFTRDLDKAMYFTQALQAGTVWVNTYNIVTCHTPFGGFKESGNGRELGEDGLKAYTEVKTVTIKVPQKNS
Chain of UniProt Q9Y3D8 (Q9Y3D8 whole entry, looked up): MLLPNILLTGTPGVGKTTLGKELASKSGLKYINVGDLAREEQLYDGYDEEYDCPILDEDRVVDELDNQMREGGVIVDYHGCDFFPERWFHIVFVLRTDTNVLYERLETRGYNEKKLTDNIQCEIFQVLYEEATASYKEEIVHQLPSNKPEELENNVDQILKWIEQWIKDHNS
Chain of UniProt Q8N6H7 (Q8N6H7 whole entry, looked up): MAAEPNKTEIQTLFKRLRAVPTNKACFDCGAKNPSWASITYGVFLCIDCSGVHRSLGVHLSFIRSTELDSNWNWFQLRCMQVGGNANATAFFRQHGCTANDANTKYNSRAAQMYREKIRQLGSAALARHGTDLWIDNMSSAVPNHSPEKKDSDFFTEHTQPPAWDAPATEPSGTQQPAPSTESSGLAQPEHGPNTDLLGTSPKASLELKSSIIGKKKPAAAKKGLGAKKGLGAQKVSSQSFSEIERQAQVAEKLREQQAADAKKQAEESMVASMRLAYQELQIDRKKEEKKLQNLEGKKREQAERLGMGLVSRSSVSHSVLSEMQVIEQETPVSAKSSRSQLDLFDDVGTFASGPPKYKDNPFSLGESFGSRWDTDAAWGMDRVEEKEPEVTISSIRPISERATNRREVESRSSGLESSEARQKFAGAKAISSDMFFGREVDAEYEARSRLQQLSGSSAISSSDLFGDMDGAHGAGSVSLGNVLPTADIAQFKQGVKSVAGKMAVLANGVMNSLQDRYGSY
Chain of UniProt O00170 (O00170 whole entry, looked up): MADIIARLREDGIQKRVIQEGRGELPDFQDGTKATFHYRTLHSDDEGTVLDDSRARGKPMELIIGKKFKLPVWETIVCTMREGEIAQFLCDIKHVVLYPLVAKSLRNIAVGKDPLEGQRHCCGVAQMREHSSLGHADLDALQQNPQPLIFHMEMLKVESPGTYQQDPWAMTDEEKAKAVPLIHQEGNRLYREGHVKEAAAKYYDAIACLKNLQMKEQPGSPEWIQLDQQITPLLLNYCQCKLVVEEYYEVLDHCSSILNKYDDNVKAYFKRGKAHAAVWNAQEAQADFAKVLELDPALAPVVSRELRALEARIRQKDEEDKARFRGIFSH
Chain of UniProt Q14457 (Q14457 whole entry, looked up): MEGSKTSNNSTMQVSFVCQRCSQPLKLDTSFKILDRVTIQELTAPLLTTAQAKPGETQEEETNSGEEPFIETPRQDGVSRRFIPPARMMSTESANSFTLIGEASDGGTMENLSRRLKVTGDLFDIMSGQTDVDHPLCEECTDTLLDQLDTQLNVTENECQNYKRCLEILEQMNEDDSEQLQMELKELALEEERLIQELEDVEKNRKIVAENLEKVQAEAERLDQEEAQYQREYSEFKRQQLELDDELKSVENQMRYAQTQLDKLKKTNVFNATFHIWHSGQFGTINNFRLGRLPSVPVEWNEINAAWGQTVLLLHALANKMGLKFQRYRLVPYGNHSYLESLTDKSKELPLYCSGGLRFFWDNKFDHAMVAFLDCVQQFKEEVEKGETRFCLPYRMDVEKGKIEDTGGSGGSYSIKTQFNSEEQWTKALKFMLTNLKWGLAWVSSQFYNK
Chain of UniProt Q13733 (Q13733 whole entry, looked up): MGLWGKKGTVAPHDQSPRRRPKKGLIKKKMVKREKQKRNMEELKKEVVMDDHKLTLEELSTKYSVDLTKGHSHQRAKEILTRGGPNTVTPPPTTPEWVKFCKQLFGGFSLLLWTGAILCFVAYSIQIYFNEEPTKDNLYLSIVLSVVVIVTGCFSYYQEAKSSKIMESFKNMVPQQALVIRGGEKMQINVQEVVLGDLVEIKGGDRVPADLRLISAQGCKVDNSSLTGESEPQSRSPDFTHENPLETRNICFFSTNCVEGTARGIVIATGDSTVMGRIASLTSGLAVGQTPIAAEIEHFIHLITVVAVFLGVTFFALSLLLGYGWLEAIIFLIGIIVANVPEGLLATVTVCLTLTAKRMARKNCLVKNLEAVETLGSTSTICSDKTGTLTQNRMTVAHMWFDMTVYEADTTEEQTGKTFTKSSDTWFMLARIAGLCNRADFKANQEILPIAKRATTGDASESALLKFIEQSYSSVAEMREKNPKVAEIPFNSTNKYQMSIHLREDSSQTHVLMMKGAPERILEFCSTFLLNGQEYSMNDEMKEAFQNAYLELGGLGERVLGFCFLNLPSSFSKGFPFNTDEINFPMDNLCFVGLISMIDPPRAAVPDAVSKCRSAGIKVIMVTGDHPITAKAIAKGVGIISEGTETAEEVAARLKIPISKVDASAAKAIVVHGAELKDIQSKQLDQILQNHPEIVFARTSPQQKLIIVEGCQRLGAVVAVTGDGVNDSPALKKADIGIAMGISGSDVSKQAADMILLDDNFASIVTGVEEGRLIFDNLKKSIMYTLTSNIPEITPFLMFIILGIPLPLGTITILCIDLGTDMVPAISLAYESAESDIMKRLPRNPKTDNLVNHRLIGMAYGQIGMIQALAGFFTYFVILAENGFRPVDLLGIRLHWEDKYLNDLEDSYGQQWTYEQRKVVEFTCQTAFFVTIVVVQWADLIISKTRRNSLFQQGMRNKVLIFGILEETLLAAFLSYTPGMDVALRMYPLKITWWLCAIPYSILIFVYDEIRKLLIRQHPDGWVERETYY
Chain of UniProt Q9BTT0 (Q9BTT0 whole entry, looked up): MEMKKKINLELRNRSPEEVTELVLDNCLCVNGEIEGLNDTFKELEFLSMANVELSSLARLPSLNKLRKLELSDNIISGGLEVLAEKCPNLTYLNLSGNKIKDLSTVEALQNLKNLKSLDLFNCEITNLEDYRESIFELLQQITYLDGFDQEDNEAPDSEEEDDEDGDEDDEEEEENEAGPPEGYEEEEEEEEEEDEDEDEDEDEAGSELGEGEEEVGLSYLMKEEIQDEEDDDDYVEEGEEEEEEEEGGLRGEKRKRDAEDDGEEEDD
Chain of UniProt Q9NWB6 (Q9NWB6 whole entry, looked up): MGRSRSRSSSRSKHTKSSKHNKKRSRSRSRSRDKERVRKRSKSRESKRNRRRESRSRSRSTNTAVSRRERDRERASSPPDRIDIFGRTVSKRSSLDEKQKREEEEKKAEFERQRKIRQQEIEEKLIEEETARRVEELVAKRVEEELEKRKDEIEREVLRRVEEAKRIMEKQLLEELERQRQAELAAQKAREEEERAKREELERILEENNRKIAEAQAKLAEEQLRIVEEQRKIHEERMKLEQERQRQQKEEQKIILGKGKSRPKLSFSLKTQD
Chain of UniProt Q9NX46 (Q9NX46 whole entry, looked up): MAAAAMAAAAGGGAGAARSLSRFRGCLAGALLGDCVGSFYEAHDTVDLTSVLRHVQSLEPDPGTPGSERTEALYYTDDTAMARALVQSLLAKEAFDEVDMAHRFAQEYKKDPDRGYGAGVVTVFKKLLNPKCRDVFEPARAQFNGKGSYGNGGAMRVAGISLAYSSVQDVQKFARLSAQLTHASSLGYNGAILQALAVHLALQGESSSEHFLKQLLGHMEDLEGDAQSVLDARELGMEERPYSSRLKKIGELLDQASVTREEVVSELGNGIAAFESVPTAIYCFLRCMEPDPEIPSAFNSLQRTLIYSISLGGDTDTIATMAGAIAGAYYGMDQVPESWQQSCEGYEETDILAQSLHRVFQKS
Chain of UniProt Q7Z3C6 (Q7Z3C6 whole entry, looked up): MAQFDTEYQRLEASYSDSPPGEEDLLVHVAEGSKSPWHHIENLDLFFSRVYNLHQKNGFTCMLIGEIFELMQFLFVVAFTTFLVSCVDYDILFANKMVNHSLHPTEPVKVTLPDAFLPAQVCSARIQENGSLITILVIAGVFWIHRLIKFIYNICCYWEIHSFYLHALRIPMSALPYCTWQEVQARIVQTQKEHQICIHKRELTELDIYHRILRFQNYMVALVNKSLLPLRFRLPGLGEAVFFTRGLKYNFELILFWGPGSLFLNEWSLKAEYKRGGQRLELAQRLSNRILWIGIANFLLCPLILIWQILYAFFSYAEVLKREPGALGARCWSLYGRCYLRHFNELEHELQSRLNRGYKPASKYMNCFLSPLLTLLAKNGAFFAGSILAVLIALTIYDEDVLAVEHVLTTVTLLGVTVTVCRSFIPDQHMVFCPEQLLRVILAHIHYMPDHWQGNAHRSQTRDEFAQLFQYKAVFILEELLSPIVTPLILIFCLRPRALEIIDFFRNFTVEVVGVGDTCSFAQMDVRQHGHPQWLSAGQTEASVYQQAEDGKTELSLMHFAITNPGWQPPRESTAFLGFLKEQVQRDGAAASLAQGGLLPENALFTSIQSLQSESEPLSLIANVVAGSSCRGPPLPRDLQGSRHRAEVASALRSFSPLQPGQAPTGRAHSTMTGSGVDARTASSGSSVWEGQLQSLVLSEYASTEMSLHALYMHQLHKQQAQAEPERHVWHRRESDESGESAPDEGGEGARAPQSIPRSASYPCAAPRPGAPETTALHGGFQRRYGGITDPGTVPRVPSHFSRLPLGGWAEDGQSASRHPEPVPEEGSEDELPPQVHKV
Chain of UniProt Q16864 (Q16864 whole entry, looked up): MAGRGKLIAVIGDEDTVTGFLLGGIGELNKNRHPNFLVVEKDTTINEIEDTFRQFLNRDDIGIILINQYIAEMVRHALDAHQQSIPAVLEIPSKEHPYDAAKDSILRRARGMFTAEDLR

Target | log2 fold change [1] | log2 fold change [2] | log2 fold change [3] | log2 fold change [4] | log2 fold change (Nexturastat A) | log2 fold change (vemurafenib) | log2 fold change [5] | log2 fold change [6] | log2 fold change (givinostat) | log2 fold change (barasertib) | log2 fold change [7] | log2 fold change (volasertib) | log2 fold change [8] | log2 fold change (epoxomicin) | log2 fold change [9] | log2 fold change [10] | log2 fold change [11] | log2 fold change (rosiglitazone) | log2 fold change [12] | log2 fold change [13]
ARFGAP2 (UniProt Q8N6H7) | 0.03 | -0.065 | -0.027 | -0.04 | -0.033 | 0.02 | 0.033 | 0.021 | 0.06 | 0.066 | -0.052 | -0.257 (active) | 0.067 | 0.009 | -0.037 | 0.023 | 0.017 | 0.038 | -0.015 | -0.068
ACSL1 (UniProt P33121) | 0.01 | 0.01 | 0.031 | 0.056 | -0.115 | -0.021 | 0.041 | -0.018 | -0.034 | -0.002 | -0.09 | -0.183 | 0.012 | 0.018 | 0.05 | -0.031 | 0 | 0.003 | -0.064 | -0.393 (active)
ADPRHL2 (UniProt Q9NX46) | 0.022 | -0.06 | 0.007 | 0.111 | -0.077 | 0.126 | 0.076 | -0.003 | 0.004 | 0.043 | -0.027 | 0.071 | -0.028 | 0.145 | -0.05 | -0.093 | 0.116 | 0.002 | -0.042 | 0.133
ATG9A (UniProt Q7Z3C6) | -0.019 | -0.017 | 0.038 | 0.008 | -0.018 | -0.006 | 0.019 | 0.007 | 0.019 | 0.045 | -0.019 | -0.326 (active) | 0.027 | -0.007 | 0.002 | -0.06 | 0.018 | 0.008 | 0.058 | -0.118
AIP (UniProt O00170) | 0.014 | -0.074 | 0.032 | 0.07 | -0.07 | 0.071 | 0.088 | 0.065 | 0.043 | 0.031 | -0.115 | -0.372 (active) | 0.054 | 0.172 | -0.006 | -0.051 | 0.057 | 0.053 | -0.085 | -0.047
ANP32E (UniProt Q9BTT0) | 0.041 | -0.098 | 0.091 | -0.02 | -0.11 | 0.091 | 0.035 | -0.001 | 0.112 | 0.076 | -0.132 | -0.499 (active) | 0.04 | 0.054 | -0.085 | -0.128 | -0.051 | -0.025 | -0.058 | -0.147
BRK1 isoform 2 (UniProt Q8WUW1) | -0.055 | -0.076 | 0.103 | 0.069 | -0.02 | 0.044 | -0.004 | 0.002 | 0.022 | 0.032 | 0.074 | -0.021 | -0.02 | 0.497 (active) | 0.021 | -0.009 | 0.031 | 0.011 | -0.053 | 0.137
ATP6V1F isoform 2 (UniProt Q16864) | -0.139 | 0.034 | 0.011 | 0.06 | 0.146 | 0.123 | -0.055 | 0.038 | -0.044 | 0.072 | 0.01 | -0.036 | -0.043 | 0.525 (active) | -0.02 | 0.02 | 0.165 | 0.003 | 0.033 | 0.056
ATG4B isoform 2 (UniProt Q9Y4P1) | -0.046 | -0.287 | 0.218 | -0.072 | 0.132 | 0.087 | -0.02 | 0.031 | 0.126 | 0.126 | -0.007 | -0.441 | 0.16 | -0.013 | 0.011 | 0.039 | 0.08 | 0.136 | 0.1 | -0.302
AK6 (UniProt Q9Y3D8) | 0.02 | -0.04 | 0.012 | 0.032 | -0.056 | 0.1 | 0.053 | 0.076 | 0.083 | 0.138 | -0.304 | -0.438 (active) | -0.001 | 0.08 | -0.081 | -0.007 | 0.148 | 0.074 | 0.027 | -0.322
ATP1A4 (UniProt Q13733) | 0.017 | 0.029 | 0.141 | 0.065 | -0.03 | -0.137 | -0.08 | -0.026 | -0.216 | 0 | 0.125 | 0.07 | -0.025 | 0.081 | -0.004 | -0.056 | -0.05 | 0.006 | -0.057 | 0.26 (active)
AKR1C2 (UniProt P52895) | -0.153 | -0.222 | -0.166 | -0.077 | 0.205 | -0.046 | -0.179 | 0.024 | 0.159 | -0.018 | 0.27 | 0.087 | 0.03 | -0.139 | -0.039 | 0.002 | -0.006 | -0.001 | 0.568 (active) | -0.016
ARGLU1 (UniProt Q9NWB6) | 0.046 | 0.055 | -0.136 | -0.044 | 0.147 | 0.061 | -0.045 | -0.009 | 0.001 | -0.075 | 0.094 | -0.004 | 0.033 | -0.106 | 0.024 | 0.138 | 0.003 | 0.012 | 0.068 | 0
ADD2 (UniProt P35612) | -0.014 | 0.018 | -0.01 | 0.002 | 0.026 | -0.03 | -0.002 | 0.01 | -0.007 | -0.011 | 0.037 | 0.031 | -0.044 | 0.006 | 0.025 | -0.043 | -0.038 | 0.003 | -0.02 | 0.008
BECN1 (UniProt Q14457) | -0.04 | 0.029 | 0 | 0.04 | 0.015 | 0.055 | -0.01 | -0.024 | -0.018 | -0.012 | 0.069 | -0.003 | 0.029 | 0.07 | 0.053 | -0.107 | -0.003 | 0.013 | 0.024 | 0.009
ALDH1B1 (UniProt P30837) | 0.054 | 0.008 | 0.128 | 0.017 | -0.104 | 0.011 | 0.032 | -0.016 | 0.032 | -0.001 | -0.036 | 0.05 | -0.005 | 0.032 | -0.05 | -0.113 | 0.001 | 0.048 | -0.095 | 0.058
